Screens deposited in PubChem by National Center for Advancing Translational Sciences (NCATS).
Compounds with a hit are over-represented: about 2.4% of the library has one in this group of screens.
Pol eta inh-1 = blocks human DNA polymerase eta activity | Q9Y253 | recombinant Pol eta, fluorescent DNA replication assay | Potency, µM (doses to about 114 µM), inactives show at the top dose activity change, negative = inhibition, actives largely listed as inhibitors | actives 1.2% (n = 390,000); note: % is set by controls: 0 for no effect and ±100 for the full control effect
Target sequence (Q9Y253 whole entry, looked up): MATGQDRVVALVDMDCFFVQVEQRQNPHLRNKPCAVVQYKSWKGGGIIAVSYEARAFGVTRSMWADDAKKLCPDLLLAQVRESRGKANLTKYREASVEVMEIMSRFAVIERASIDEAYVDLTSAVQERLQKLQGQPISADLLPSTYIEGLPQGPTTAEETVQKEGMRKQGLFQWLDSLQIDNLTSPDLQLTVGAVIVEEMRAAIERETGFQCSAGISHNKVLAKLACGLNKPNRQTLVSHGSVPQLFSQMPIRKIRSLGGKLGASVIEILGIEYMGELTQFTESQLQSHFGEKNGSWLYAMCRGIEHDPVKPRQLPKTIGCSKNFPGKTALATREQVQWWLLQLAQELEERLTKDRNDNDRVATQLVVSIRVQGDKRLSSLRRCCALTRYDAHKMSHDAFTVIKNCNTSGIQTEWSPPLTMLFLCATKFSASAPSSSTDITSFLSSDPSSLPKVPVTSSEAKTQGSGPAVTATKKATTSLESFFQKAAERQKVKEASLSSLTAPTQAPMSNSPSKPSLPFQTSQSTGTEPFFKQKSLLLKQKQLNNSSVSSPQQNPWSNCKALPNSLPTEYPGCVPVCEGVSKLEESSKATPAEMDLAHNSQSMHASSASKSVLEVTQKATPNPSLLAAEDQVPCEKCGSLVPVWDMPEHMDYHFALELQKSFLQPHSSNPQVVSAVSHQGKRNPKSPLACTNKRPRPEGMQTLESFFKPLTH
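Pol eta (10 nM) was preincubated with compounds for 15 min at room temperature, after which fluorescent replication substrate (50 nM final) was added to start the reaction. Fluorescence was read kinetically at 0 and 10 min.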
GLS inhibitor = inhibitors of human glutaminase (GLS) | O94925 | GLS enzymatic activity, qHTS titration | Potency, µM (top dose mostly 45.5 µM), without a hit: at the highest dose activity change, negative = inhibition, hits mostly inhibitors | actives 0.21% (n = 410,000); note: % is set by controls: 0 for no effect and ±100 for the full control effect
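Glutamate formation by hKGA was monitored fluorometrically using coupled glutamate oxidase, HRP and Amplex Red. Substrate was added as 1 mM L-glutamine solution; incubation was 30 min at RT after an initial read.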
KAT2A inh = blocks human GCN5L2 histone acetyltransferase; actives 0.21% (n = 390,000); AID 504327; Q92830; GCN5L2 HAT assay, ThioGlo1 CoA-SH fluorescence; Potency, µM (doses to about 58.9 µM), inactives show top-dose activity change, negative = inhibition, usual class: inhibitors; note: % is set by controls: 0 for no effect and ±100 for the full control effect
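GCN5L2 (20nM final) in 50mM HEPES, 0.1mM EDTA pH 7.5, 0.01% Tween-20 was preincubated 15 min at room temperature with compound, then given ThioGlo1 (50uM), H3(1-25) peptide (75uM) and acetyl-CoA (70uM); CoA-thiol fluorescence (Ex340/Em540) was read at 0 and 20 min.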
POLB inh = DNA polymerase beta (human) inhibition; P06746; Pol beta primer extension/strand displacement, fluorescence kinetic; Potency, µM (titrated, usually from 114 µM), for inactives: at the top dose activity change, negative = inhibition, actives largely listed as inhibitors; actives 1.3% (n = 340,000); note: % is set by controls: 0 for no effect and ±100 for the full control effect
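Values derive from four-parameter Hill fits of normalized kinetic data: reads at 0 and 10 min following addition of 50 nM substrate to 10 nM Pol beta preincubated 15 min with compound.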
POLI inh = blocks human DNA polymerase iota activity | Potency, µM (highest dose often 115 µM), without a hit: at the top dose activity, negative = inhibition, most hits filed as inhibitors | AID 588590 | Pol iota fluorescent replication assay, 10 min | actives 1% (n = 390,000)
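Fluorescent replication assay read twice, at 0 min and 10 min after adding 50 nM (final) substrate. Enzyme (10 nM) and compounds were first incubated 15 min at room temperature; enzyme-free buffer wells were negative controls.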
Pol kappa inh-1 = blocks human DNA polymerase kappa activity; purified Pol kappa, fluorescent DNA synthesis assay, 10 min; AID 588579; Potency, µM (top dose mostly 107 µM), without a hit: at the top dose activity, negative = inhibition, most hits filed as inhibitors; Q9UBT6; actives 0.53% (n = 400,000); note: % is set by controls: 0 for no effect and ±100 for the full control effect
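10 nM Pol kappa preincubated 15 min at room temperature with compounds, then reaction started with substrate at 50 nM final. Fluorescence read kinetically at 0 and 10 min; buffer-only wells served as negative control.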
PGK validate = blocks T. brucei phosphoglycerate kinase | actives 79% (n = 500) | shares compounds with Pol kappa inh-1 | Potency, µM (highest dose often 57.5 µM), inactives show top-dose activity change, negative = inhibition, hits mostly inhibitors | AID 686980 | TbPGK coupled GAPDH assay, Kinase-Glo luminescence; note: % is set by controls: 0 for no effect and ±100 for the full control effect; nearly all actives have a fitted effect of over 65% in size
Pol iota confirm = Inhibitors of human DNA polymerase iota, confirmation; shares compounds with Pol kappa inh-1; Pol iota primer extension, TAMRA/BHQ fluorescence; Potency, µM, usual class: inhibitors; actives 77% (n = 1,500); AID 720496
Pol kappa inh-2 = confirmation of human DNA polymerase kappa inhibitors | shares compounds with Pol eta inh-1 | purified Pol-kappa, fluorescent strand-displacement substrate | Potency, µM, hits mostly inhibitors | actives 76% (n = 920) | AID 720501
Pol eta inh-2 = confirmation of human DNA polymerase eta inhibitors; Pol eta primer extension, TAMRA/BHQ fluorescence, 10 min; actives 64% (n = 2,600); Potency, µM, most hits filed as inhibitors; shares compounds with Pol eta inh-1
An asterisk follows results filed as active; ? = inconclusive; . = no result shown; [ ] = another dose, or the depositor's remark. Calls come from the whole dose curve; as a rule, active = well fitted curve in the direction sought with a large enough effect; inconclusive = small, poorly fitted or top-dose-only effect, or another doubt; inactive = no such curve, though single readings can be large; an effect the other way counts as inactive or inconclusive. Potency is the fitted concentration of half-maximal effect.

SMILES	Pol eta inh-1	GLS inhibitor	KAT2A inh	POLB inh	POLI inh	Pol kappa inh-1	Pol iota confirm	Pol eta inh-2	others
CSC1SCC2C(=O)N(C)C(C(C)C)C(=O)OCC(NC(=O)c3cnc4ccccc4n3)C(=O)NC(C)C(=O)N(C)C1C(=O)N(C)C(C(C)C)C(=O)OCC(NC(=O)c1cnc3ccccc3n1)C(=O)NC(C)C(=O)N2C (stereo not given)	-98.7%	?	.	.	0.316µM*	-100.4%	1.5*	1.51*	Pol kappa inh-2=0.752*
CCNC1=C(Cl)C(=O)c2ccccc2C1=O	-21.8%	-7.0%	?	?	-2.7%	-11.4%	.	.
COc1cc(/C=C2/C(=O)NN(c3ccccc3)C2=O)cc(Br)c1O	-4.0%	20.9%	-3.2%	4.4%	-28.5%	-25.4%	.	.
Cc1ccc(CNC(=O)c2c[nH]n3c(=O)c(Cc4ccc(Cl)cc4)c(C)nc23)cc1	?	4.3%	-7.6%	?	-11.2%	-6.1%	.	.
COc1ccc(O)c(C(=O)c2cc(SCC(=O)O)c3nc4sc5c(c4c(=O)n3c2)CCCC5)c1	22.4µM*	22.4%	?	?	?	?	21.2*	47.8*
CCCCCCCCCCCCCCCCCCc1ccc(C(=O)/C=C/C(=O)O)cc1	.	.	-4.0%	.	.	-1.3%[19.4 µM]	.	.
CC1(C)OC(=O)C(=CNc2cccc(O)c2)C(=O)O1	-11.0%	0.0%	17.4%	19.1%	26.7%	-0.3%	.	.
O=C(O)C1=CCC=CC1C(=O)O (stereo not given)	5.01µM*	11.2µM*	.	.	.	.	21.2*	15.1*	PGK validate=3.26µM*
Cn1cnc(S(=O)(=O)N2CCCC(C(=O)NCc3ccccc3Cl)C2)c1 (stereo not given)	-15.0%	7.4%	15.4%	3.4%	10.2%	1.8%[60.1 µM]	.	.
COc1ccc(OC)c(/C=N/c2oc(-c3ccco3)c(-c3ccco3)c2C#N)c1	79.4µM*	-2.6%	-21.6%	44.7µM*	?	79.4µM*	37.7*	47.8*
CCN(CC)c1ccc(NS(=O)(=O)c2ccc(-c3coc(C)n3)cc2)c(C)c1	-13.0%	9.2%	-19.3%	?	-12.6%	-4.9%[60.1 µM]	.	.
O=C(NN1C(=O)CSC1=S)C(=O)NN1C(=O)CSC1=S	28.2µM*	-11.0%	-3.5%	1.78µM*	?	?	33.6*	21.3*
Cc1ccc(S(=O)(=O)NCC(=O)OCC(=O)c2cc(C)n(-c3ccccc3)c2C)cc1	-9.5%	-2.1%	-9.0%	-1.3%	9.9%	-3.7%	.	.
CC1=C(C#N)c2nc(N)c(C#N)c(C)c2/C1=C\c1ccc(-c2ccccc2C(=O)O)o1	7.94µM*	-13.7%	?	10µM*	?	22.4µM*	42.3*	26.9*
O=C(COc1ccccc1F)Nc1ccc(Cl)c(-c2nc3ccccc3[nH]2)c1	.	-1.9%	-12.9%	32.9%	-8.6%	-1.0%	.	.
CC(C)c1ccc(N2C(=O)/C(=C/N(C)C)SC2=S)cc1	?	-0.2%	-7.8%	?	7.94µM*	?	4.23*	3.01*	Pol kappa inh-2=29.9*
CC(C)c1ccc(CNc2nc(-c3ccco3)nn2S(=O)(=O)c2ccc3ccccc3c2)cc1	-9.2%	2.6%	-19.4%	-20.3%	59.4%	-24.6%	.	.
O=C(NCc1ccccn1)c1ccc(Cn2c(=S)[nH]c3ccc(Br)cc3c2=O)cc1	-7.5%	9.5%	-0.4%	-24.8%	179.8%	-2.4%	.	.
Cc1ccc(C(=O)C[n+]2cccc3cccc(O)c32)cc1	.	.	.	.	34.6%	-6.1%	.	.
O=C(/C=C/c1ccco1)N(c1ccccn1)c1ccccn1	8.91µM*	110.3%	?	3.55µM*	?	31.6µM*	16.8*	23.9*
CNc1ncnc2ccc(-c3cccc(OC)c3)cc12	.	.	-19.9%	.	.	5.8%[60.1 µM]	.	.
CCc1nnc(NC(=O)C(=O)c2cc(C)n(-c3ccccc3)c2C)s1	50.1µM*	-4.6%	-1.2%	15.3%	-20.9%	-4.8%	?	84.9*	Pol kappa inh-2=13.4*
CCOC(=O)c1cc(S(=O)(=O)NCc2ccc(Cl)cc2)[nH]n1	-8.0%	-10.7%	-3.6%	35.0%	?	-8.6%[60.1 µM]	.	.
c1cnc(N2CCN(c3ncc4c(n3)CCNC4)CC2)nc1	17.8µM*	-3.9%	-12.3%	44.7µM*	?	-29.8%	16.8*	23.9*	Pol kappa inh-2=2.99*
C=CCOc1cccc(C2C(C(=O)c3ccco3)=C(O)C(=O)N2Cc2ccco2)c1 (stereo not given)	?	73.7%	-4.3%	3.1%	?	-12.9%	.	?
SMILES	Pol eta inh-1	GLS inhibitor	KAT2A inh	POLB inh	POLI inh	Pol kappa inh-1	Pol iota confirm	Pol eta inh-2	others
COc1ccc(NC(=O)C2=C(C)Nc3nc(SCc4ccccc4C)nn3C2c2cc(OC)c(O)c(OC)c2)cc1 (stereo not given)	?	-0.9%	-15.2%	8.91µM*	28.2µM*	-27.6%	?	.	Pol kappa inh-2=?
CC(=C/C(=O)O)/C=C/c1ccc(Cl)o1	1.12µM*	17.8µM*	-3.1%	12.6µM*	7.94µM*	25.1µM*	21.2*	8.49*	PGK validate=14.6µM*
CN(C)CCOC(=O)c1ccc2[nH]c3c(c2c1)CSCC3	-18.2%	17.9%	-8.1%	14.8%	115.1%	-6.4%	.	.
CCOc1ccc(-n2c(C)cc(C(=O)CCl)c2C)cc1	?	0.7%	0.0%	-21.0%	33.4%	-7.6%	.	.
O=C(Nc1ccccc1C(=O)OCc1cc(=O)n2nc(C3CC3)sc2n1)c1cccc(Cl)c1	-14.9%	1.9%	-7.8%	8.6%	9.6%	-3.0%[60.1 µM]	.	.
C=CCn1c(C)cc(C(=O)Cn2ncc(Cl)c(Cl)c2=O)c1C	28.2µM*	7.4%	-23.7%	11.2µM*	20µM*	?	?	75.7*
O=C1C(=Cc2cccc(O)c2O)SC(=S)N1CCCN1CCOCC1	20µM*	-11.2%	.	.	.	.	?	?
